# In PubChem BioAssay AID2732 (Emory University Molecular Libraries Screening Center, 2010):
# Among all 220,000 compounds or so, about 8,200 (3.7%) were called active. For the sample, actives were picked, then their nearest neighbours and some compounds at random. Values without a mark were called inactive.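 How the source made its calls: active means compounds that reduced the stress-induced luciferase reporter signal by more than about 70% of percent inhibition (limit read from the data); inactive means the rest.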
# Test: inhibitors of CHOP promoter induction, primary screen, cell-based, unfolded protein response, luciferase reporter (AID 2732);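 further: 0% = tunicamycin plus vehicle and 100% = wells without tunicamycin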
# Settings: CHO-K1 CHOP-promoter luciferase, tunicamycin-induced, 15-18 h; at 10 µM; hits give high values
row,Structure (SMILES),inhibition
1,O=C(CCl)Nc1ccc(Sc2ccc(NC(=O)CCl)cc2)cc1,106% (active)
2,S=c1[nH]nc(-c2cccs2)n1/N=C/c1cn(-c2ccccc2)nc1-c1ccc(Cl)cc1,57.5%
3,Cc1cc(C2=NNC(=Nc3ccc(S(=O)(=O)N4CCOCC4)cc3)SC2)c(C)n1CC1CCCO1 (stereo not given),6.71%
4,COc1ccc(CNC(=O)C(Cc2ccccc2)n2cccc2)cc1 (stereo not given),9.45%
5,CC(C)C(=O)Nc1ccc2oc(=O)ccc2c1,8.38%
6,CCN(CCNC(=O)C1=C(C)C(=O)OC12CCC(C)CC2)c1ccccc1 (stereo not given),23.7%
7,COc1cc(CN(C)Cc2nc3cc(C(F)(F)F)ccc3c(=O)[nH]2)ccc1OC(F)F,34.5%
8,O=S(=O)(/N=C(/Nc1ccccn1)c1ccccc1)c1ccc(Cl)cc1,8.33%
9,Cc1cnc(NC(=O)c2ccccn2)s1,8.8%
10,c1ccc(-c2oc3ncnc(N4CCOCC4)c3c2-c2ccccc2)cc1,57.6%
11,Cc1ccc(SCCC(=O)Nc2cc(C)on2)cc1,20.7%
12,CCOc1cc2c(Cl)ncnc2c(OCC)c1OCC,23.1%
13,CCn1c(=O)c([N+](=O)[O-])c(NCc2ccc3c(c2)OCO3)c2ccccc21,22.4%
14,CCN(CC(=O)Nc1ccc(S(=O)(=O)N2CCCC2)cc1)CC(=O)Nc1cccc(OC)c1,2.69%
15,O=C(c1ccco1)N1CCN(CCOc2ccccc2)CC1,1.67%
16,COc1ccc(-c2cn3ccc(C)cc3n2)cc1,59.3%
17,O=C(CCCN1C(=O)/C(=C\c2ccco2)SC1=S)Nc1cccc2ccccc12,73.2% (active)
18,CC1CCCN(Cc2nc3c(c(=O)n(C)c(=O)n3C)n2CC(=O)c2ccccc2)C1 (stereo not given),3.62%
19,Cc1c(C)c(C)c2[nH]c(=S)[nH]c2c1C,20.2%
20,Cc1nc(-c2nnc(SCC(=O)Nc3cc(C(F)(F)F)cc(C(F)(F)F)c3)n2C)cs1,61.4%
21,CCOC(=O)C(C)Sc1nc2ccccc2c(=O)n1CC1CCCCC1 (stereo not given),99.3% (active)
22,CCc1c(C)nc(N2CCN(Cc3ccccc3)CC2)[nH]c1=O,80% (active)
23,O=C(N/N=C/c1c(Cl)[nH]c2ccccc12)c1sc2ccccc2c1Cl,44.3%
24,COc1ccc(CCNC(=O)c2ccco2)cc1,14.1%

row,Structure (SMILES),inhibition
1,Cc1sc2nc(CSCC(=O)Nc3c(Cl)cccc3Cl)[nH]c(=O)c2c1C,0.31%
2,O=C(Nc1ccnc(-c2ccncc2)n1)c1cccs1,10.6%
3,CCCN(CCC)S(=O)(=O)c1ccc(C(=O)NNC(=O)c2cc(OC)c(OC)c(OC)c2)cc1,2.06%
4,Cn1nc(C(C)(C)C)c(NC(=O)c2sccc2Cl)c1C(C)(C)C,3.22%
5,COc1ccc(C(C(=O)NC(C)(C)C)N(C(=O)Cn2nnc3ccccc32)c2ccc(C(C)=O)cc2)cc1O (stereo not given),-13.6%
6,Cc1cccc(NC(=O)c2nnn(-c3cccc(C(F)(F)F)c3)c2N)c1,70.6% (active)
7,O=C(c1cc(COc2c(F)cccc2F)on1)N1CCSCC1,-22.2%
8,CCN1CCN(c2cc3nc(C)n(Cc4ccccc4)c(=O)c3cc2NC(=O)c2ccccc2F)CC1,95.7% (active)
9,O=C(Nc1cccnc1Oc1ncnc2cc(Cl)ccc12)c1ccc(F)cc1,-24.4%
10,CCOc1ccc(N2CC(C(=O)N/N=C/c3sccc3C)CC2=O)cc1 (stereo not given),17.4%
11,C=CS(=O)c1sc(Cl)c(N2CCOCC2)c1[N+](=O)[O-] (stereo not given),106% (active)
12,CN(C)CCCN(Cc1cc2cc3c(cc2[nH]c1=O)OCCO3)C(=O)NC1CCCCC1,5.43%
13,Cc1[nH]n(C)c(=O)c1N=Nc1ccc(S(C)(=O)=O)cc1,7.35%
14,COc1ccc(NC(=S)Nc2ccccc2Cl)cn1,1.96%
15,O=C(CSc1ccccc1)Nc1nnc(/C=C/c2ccccc2)s1,88.6% (active)
16,FC(F)(F)c1cccc(-c2nc(COc3ccc(Cl)cc3Cl)no2)c1,-14.1%
17,Cc1ccccc1NC(=O)CN1C(=O)N/C(=C\c2cccn2-c2cccc(C(=O)O)c2)C1=O,1.36%
18,CCn1c(SCC(=O)Nc2sc(C)c(C)c2C#N)nnc1C1CC1,5.65%
19,CCOC(=O)CN1CCC(c2ccccc2)CC1,8.89%
20,CC1=C/C(=N\OS(=O)(=O)c2ccccc2)C=CC1=O,108% (active)
21,CCN(CC)S(=O)(=O)c1cc([N+](=O)[O-])ccc1NNC(=O)Nc1ccccc1,94.6% (active)
22,O=[N+]([O-])c1cc(S(=O)(=O)CCCN2CCOCC2)ccc1F,97.8% (active)
23,COc1ccc(C(=O)O/N=C(\N)Cc2ccc(Cl)cc2Cl)cc1OC,60.4%
24,Cc1cccc(NC(=O)Nc2nnc(-c3ccccc3)o2)c1,-9.17%

row,Structure (SMILES),inhibition
1,COc1ccc(-n2c(SCC(=O)Nc3sc4c(c3C#N)CCCC4)nnc2-c2ccc(O)cc2)cc1,106% (active)
2,O=C(CNCCC1=CCCCC1)Nc1ccccc1N1CCCCCC1,72.9% (active)
3,C/C(=N/NC(=O)CN1CCN(S(=O)(=O)c2ccc(Br)cc2)CC1)c1ccncc1,10.9%
4,CC(C)(C)N1CC(c2nc3ccccc3n2Cc2ccc(F)cc2)CC1=O (stereo not given),-17.7%
5,Cc1cc(=O)[nH]c(N/N=C/c2ccc3c(c2)OCCO3)n1,-1.69%
6,O=C(NCCc1c[nH]c2ccc(Cl)cc12)c1ccc([N+](=O)[O-])cc1,-3.24%
7,CS(=O)(=O)c1ccc2nc(NC(=O)c3ccc(N4CCCC4=O)cc3)sc2c1,-17%
8,COC(=O)c1cc(C)sc1NC(=O)CC1Nc2ccccc2NC1=O (stereo not given),51.1%
9,N=C(N)SCc1cccc2ccccc12,35.6%
10,C/C=C\C=C\C(=O)N1CC2(CC(c3cccc(NC(=O)/C(C)=C\C)c3)=NO2)C[C@H]1C(N)=O (stereo not given in full),-9.78%
11,Cc1cccc(NC(=O)c2sc3nc4c(c(-c5ccco5)c3c2N)CCC4)c1,34.4%
12,Cc1ccccc1NC(=S)Nc1cccc([N+](=O)[O-])c1,4.63%
13,O=C(O)Cc1csc(NC(=O)CSc2nnnn2-c2ccc(O)cc2)n1,-5.01%
14,CCC(C)(C)NC(=O)C(c1ccc(O)cc1)N(C(=O)Cn1nnc2ccccc21)c1ccc(NC(C)=O)cc1 (stereo not given),4.95%
15,COc1ccc(/C(C)=N/N2CCOCC2)c(O)c1,4.65%
16,COCCNc1nc(-c2ccccc2)nc2c1oc1ccccc12,37.1%
17,C/C=C/C(=O)Nc1ccc(N2CCN(c3ccc(C(F)(F)F)cn3)CC2)nc1,1.12%
18,Cc1ccc(-n2c(=O)cc(N3CCN(Cc4ccccc4)CC3)[nH]c2=O)cc1,-31.4%
19,C/C(=N\OCC(=O)O)c1ccc(Cl)cc1,-4.7%
20,O=S(=O)([N-]c1nc2ccccc2nc1-[n+]1ccc(Cc2ccccc2)cc1)c1ccc(Br)s1,21.4%
21,COC(=O)C1NN=C(C(=O)c2ccc(Br)cc2)C1c1cccc(Br)c1 (stereo not given),75.1% (active)
22,COc1cccc(NS(=O)(=O)c2ccc3[nH]cc(C(=O)NCCCOC(C)C)c(=O)c3c2)c1,-0.02%
23,CCOC(=O)C1=C(C)Nc2nc3ccccc3n2C1c1cccs1 (stereo not given),18%
24,Cc1ccc(C(=O)N2CCCC(c3ccccc3)=N2)cc1,78.5% (active)

row,Structure (SMILES),inhibition
1,CCn1c2ccccc2c2cc(NC(=O)Nc3ccc([N+](=O)[O-])cc3C)ccc21,31.1%
2,NS(=O)(=O)c1ccc(CNC(=O)c2cnccn2)cc1,-3.79%
3,CCCn1c(C)cc(/C=C(\C#N)C(=O)OCC(=O)Nc2cc(OC)c(OC)c(OC)c2)c1C,9.36%
4,CN(Cc1nc(-c2cnccn2)no1)Cc1n[nH]c2c1CCCCC2,0.16%
5,COCCN1C2=C(COC(C)(C)C2)C(=S)NC1c1ccccc1 (stereo not given),12.9%
6,S=C(NCc1cccnc1)Nc1ccc(Cl)cc1Cl,2.87%
7,CCNS(=O)(=O)c1ccc(NC(=O)Nc2cccc(OC)c2)cc1,-10.9%
8,Cc1ccc(-n2cnc3ncnc(-c4ccccc4)c32)cc1,-3.5%
9,Cc1cc(SCC(=O)c2ccccc2)nc(SCC(=O)c2ccccc2)n1,15.9%
10,CC(C)Cc1ccc(C(C)C(=N)N)cc1 (stereo not given),4.47%
11,Cn1cccc1-c1nc2ccccc2n1C,-2.65%
12,CCOC(=O)Cc1cc(=O)[nH]c(/N=C(\N)Nc2ccc(OC)cc2)n1,-6.01%
13,CSCC[C@H](NC(=O)OC(C)(C)C)C(=O)N/N=C/c1cc2ccc(C)cc2nc1Cl,73.9% (active)
14,NC1=NC(=O)C(Cc2cccc(Cl)c2Cl)S1 (stereo not given),-11.3%
15,O=C(Nc1ccccc1)OCc1cc(-c2ccc(Cl)cc2)on1,-15.4%
16,Cc1ccc(-c2csc(NC(=O)c3cccs3)n2)cc1,78.4% (active)
17,COc1ccc([N+](=O)[O-])cc1N(CC(O)CN(CC(C)C)CC(C)C)S(=O)(=O)c1ccc(C)cc1 (stereo not given),9.51%
18,O=C(CCCl)Nc1ccc(S(=O)(=O)NCc2ccco2)cc1,-12.6%
19,Nc1nc(Sc2ncccc2[N+](=O)[O-])n[nH]1,-14.3%
20,C=C(C)C(=O)Nc1cccc(C2=NOC3(C2)C[C@H](C(N)=O)N(C(=O)C(c2ccccc2)c2ccccc2)C3)c1 (stereo not given in full),-8.97%
21,O=S(=O)(Nc1ccc(Cl)cn1)c1cnc(Cl)c(Br)c1,9.6%
22,CC1CCN(CCC(=O)Nc2ccccc2)CC1,-9.3%
23,O=S(=O)(NCCc1csc(-c2ccccc2)n1)c1cccnc1,10.5%
